These results are taken from PubChem BioAssay (NCI).

Test systems include RPMI-8226 leukemia; OVCAR-8 ovarian; OVCAR-5 ovarian; OVCAR-4 ovarian; SK-OV-3 ovarian; IGROV1 ovarian; HS 578T breast; NCI/ADR-RES ovarian; T-47D breast; BT-549 breast; MDA-MB-435 melanoma; SW-620 colon; MCF7 breast; HCT-116 colon; HCC-2998 colon; KM12 colon; OVCAR-3 ovarian.
What all share (assay): NCI-60 one-dose screen, 48 h (100 = growth as untreated, 0 = no growth, -100 = all killed)
Holding throughout (settings): 10 µM unless noted

Molecules are shown by their SMILES. This is part of a sample that, as a whole, favours compounds with a hit. Of some 83,000 tested, about 20% had one in any assay.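 Negative percent growth values reflect cell death: -40 means 40% of the cells present at the start died, and -100 means all died.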 Unmarked numbers belong to inactive results. The source made the active and inactive calls. The calls were made as follows: active = growth percent below 10; inactive = the rest.

With `COc1ccc(/C=C/c2nc(N3CCOCC3)c3cc(F)c(F)cc3n2)cc1OC`, the growth was 12.2% with RPMI-8226 leukemia; 32.9% in the assay on OVCAR-8 ovarian; 76% in the assay on OVCAR-5 ovarian; 30.6% in the assay on OVCAR-4 ovarian; 71.8% in the assay with SK-OV-3 ovarian; 53.4% in the assay with IGROV1 ovarian. For the same molecule, the growth in the assay with HS 578T breast is 70.1%; in the assay on NCI/ADR-RES ovarian it was 22.8%; with T-47D breast, 6.31% (active); with BT-549 breast, 33.4%; in the assay on MDA-MB-435 melanoma, 15.8%; with SW-620 colon, 55.5%. The growth in the assay with MCF7 breast was 15.9%; in the assay with HCT-116 colon it was 38.7%; in the assay on HCC-2998 colon it was 38.2%; with KM12 colon it was 28.1%.
Turning to `CC1Cc2c(N(C)C)ncnc2N(C)c2ccc(O)cc21` (centres undefined), the growth in the assay with RPMI-8226 leukemia was 82.9%; with OVCAR-8 ovarian, 103%; in the assay on OVCAR-5 ovarian, 99.4%; in the assay with OVCAR-4 ovarian, 84.6%; in the assay with SK-OV-3 ovarian, 86%; in the assay on IGROV1 ovarian, 93.6%. Also, the growth in the assay on OVCAR-3 ovarian is 88.8%; in the assay with HS 578T breast, 76.2%; with NCI/ADR-RES ovarian, 84.2%; in the assay with T-47D breast, 89.7%; in the assay with MDA-MB-435 melanoma it was 8.93% (active); in the assay with SW-620 colon, 63.5%. The growth with MCF7 breast was 73.9%; in the assay with HCT-116 colon, 79.6%; with HCC-2998 colon, 88.8%; with KM12 colon it was 59.9%.
For `NC(=O)NNC(=O)c1ccccc1`, the growth in the assay with RPMI-8226 leukemia is 103%; in the assay on OVCAR-8 ovarian, 110%; in the assay with OVCAR-5 ovarian, 109%; in the assay on OVCAR-4 ovarian, 108%; in the assay on SK-OV-3 ovarian, 123%; in the assay on OVCAR-3 ovarian, 111%. Also, the growth with HS 578T breast was 108%; in the assay with NCI/ADR-RES ovarian, 103%; in the assay with T-47D breast, 111%; with BT-549 breast, 107%; in the assay on MDA-MB-435 melanoma it was 105%; with SW-620 colon, 108%. Also, the growth in the assay with MCF7 breast was 100%; in the assay with HCT-116 colon, 99.7%; in the assay on HCC-2998 colon, 107%; in the assay on KM12 colon, 103%.
Turning to `Nc1nc(N)c2nc(CNc3ccc(C(=O)CC(CCC(=O)O)C(=O)O)cc3)cnc2n1` (centres undefined), the growth is 58.3% in the assay on RPMI-8226 leukemia; 14.8% with OVCAR-8 ovarian; 53.1% in the assay with OVCAR-5 ovarian; 79.9% in the assay with OVCAR-4 ovarian; 52% in the assay on SK-OV-3 ovarian; -58.5% (active) with IGROV1 ovarian. Besides, the growth is 49.8% with OVCAR-3 ovarian; 82.4% with HS 578T breast; 25.6% in the assay with NCI/ADR-RES ovarian; 49.5% with T-47D breast; 63.3% with BT-549 breast; 34.4% in the assay with MDA-MB-435 melanoma. Further, the growth is 25.7% in the assay on SW-620 colon, 22.8% with MCF7 breast, 21.6% in the assay with HCT-116 colon and 32.2% in the assay with KM12 colon.
Turning to `CC[C@H](C)[C@H]1NC(=O)[C@@H](N[C@](C)(O)[C@@H](N)CC(C)C)[C@@H](C)OC(=O)[C@H](Cc2ccc(OC)cc2)N(C)C(=O)[C@@H]2CCCN2C(=O)[C@H](CC(C)C)NC(=O)[C@@H](C)C(=O)[C@H](C(C)C)OC(=O)C[C@@H]1O`, the growth is -33% (active) in the assay on RPMI-8226 leukemia; -13.6% (active) in the assay with OVCAR-8 ovarian; -14.9% (active) with OVCAR-5 ovarian; -6.08% (active) with OVCAR-4 ovarian; -13% (active) in the assay on SK-OV-3 ovarian; -13.4% (active) in the assay on IGROV1 ovarian. Also, the growth is -20.8% (active) with OVCAR-3 ovarian; -4.99% (active) in the assay with HS 578T breast; 37.4% with NCI/ADR-RES ovarian; -15.4% (active) in the assay with T-47D breast; -45.9% (active) in the assay with BT-549 breast; -35.4% (active) in the assay on MDA-MB-435 melanoma. Moreover, the growth in the assay on SW-620 colon is 0.636% (active); in the assay on HCT-116 colon, -15.1% (active); in the assay with HCC-2998 colon, -26.8% (active); in the assay on KM12 colon it was -14.8% (active).
`NCCSC(c1ccccc1)(c1ccccc1)c1ccccc1`: the growth was -24.7% (active) with RPMI-8226 leukemia; 25% with OVCAR-8 ovarian; 13.1% with OVCAR-5 ovarian; 33.6% in the assay on OVCAR-4 ovarian; 27.6% in the assay on SK-OV-3 ovarian; 22.2% with IGROV1 ovarian. Moreover, the growth in the assay on OVCAR-3 ovarian was 2.29% (active); with HS 578T breast it was 16.8%; in the assay with NCI/ADR-RES ovarian, -21.9% (active); with T-47D breast it was 25.6%; in the assay with MDA-MB-435 melanoma it was -52.9% (active); in the assay on SW-620 colon, 19.1%. Moreover, the growth is 2.6% (active) in the assay with MCF7 breast, 7.63% (active) in the assay on HCT-116 colon, -41.7% (active) in the assay with HCC-2998 colon and 17.9% in the assay with KM12 colon.
For `CC(C)C[C@H](NC(=O)[C@H](Cc1ccccc1)n1ccc(N2CCCCC2)cc1=O)B(O)O`, the growth in the assay with RPMI-8226 leukemia is -10.5% (active); with OVCAR-8 ovarian, 31.8%; with OVCAR-5 ovarian it was 39.3%; in the assay with OVCAR-4 ovarian, 39.3%; in the assay with SK-OV-3 ovarian it was 53.9%; in the assay on IGROV1 ovarian, 46.2%. For the same molecule, the growth in the assay on OVCAR-3 ovarian is -29.3% (active); with HS 578T breast, 22%; with NCI/ADR-RES ovarian, 90.3%; in the assay with T-47D breast, -20.4% (active); with MDA-MB-435 melanoma it was -66% (active); with SW-620 colon it was 6.5% (active). In addition, the growth was 31.3% with MCF7 breast, 2.64% (active) with HCT-116 colon, -36.9% (active) with HCC-2998 colon and 1.6% (active) in the assay on KM12 colon.
As for `CC(=O)N1Cc2ccccc2C(C)Cc2cc(Cl)ccc21` (centres undefined), the growth in the assay on RPMI-8226 leukemia was 105%; in the assay on OVCAR-8 ovarian, 109%; in the assay with OVCAR-5 ovarian it was 99.1%; in the assay on OVCAR-4 ovarian it was 97.9%; in the assay with SK-OV-3 ovarian, 108%; with IGROV1 ovarian, 102%. In addition, the growth in the assay with OVCAR-3 ovarian was 109%; in the assay with HS 578T breast, 97.7%; with NCI/ADR-RES ovarian, 117%; in the assay on T-47D breast, 100%; with BT-549 breast it was 115%; in the assay with MDA-MB-435 melanoma, 106%. Besides, the growth in the assay with SW-620 colon is 106%; in the assay with HCT-116 colon, 105%; in the assay with HCC-2998 colon, 100%; in the assay on KM12 colon, 103%.
On to `COc1cc2nc(Cl)nc(NCCO)c2cc1OC`, for which the growth with RPMI-8226 leukemia was 98.3%; with OVCAR-8 ovarian, 98.3%; in the assay on OVCAR-5 ovarian, 100%; with OVCAR-4 ovarian it was 102%; in the assay with SK-OV-3 ovarian, 119%; with IGROV1 ovarian, 108%. Also, the growth in the assay on OVCAR-3 ovarian was 111%; in the assay with HS 578T breast, 104%; in the assay with NCI/ADR-RES ovarian it was 112%; in the assay on T-47D breast, 101%; with MDA-MB-435 melanoma, 106%; with SW-620 colon it was 104%. The growth was 100% in the assay with MCF7 breast, 113% with HCT-116 colon and 102% in the assay with HCC-2998 colon.
As for `CC(Br)C(O)c1cc2c(cc1Br)OCO2` (centres undefined), the growth in the assay on RPMI-8226 leukemia was 101%; in the assay on OVCAR-8 ovarian it was 109%; with OVCAR-5 ovarian, 108%; with OVCAR-4 ovarian, 105%; with SK-OV-3 ovarian it was 118%; with OVCAR-3 ovarian, 109%. Further, the growth is 103% in the assay with HS 578T breast; 105% with NCI/ADR-RES ovarian; 100% with T-47D breast; 96.6% in the assay with BT-549 breast; 110% with MDA-MB-435 melanoma; 104% in the assay on SW-620 colon. The growth is 93% in the assay with MCF7 breast, 101% in the assay on HCT-116 colon, 111% in the assay with HCC-2998 colon and 108% in the assay on KM12 colon.
As to `O=C(O)Cc1ccc2c(c1)Cc1cccnc1O2`, the growth with RPMI-8226 leukemia was 105%; in the assay on OVCAR-8 ovarian it was 103%; in the assay on OVCAR-5 ovarian it was 101%; with OVCAR-4 ovarian, 101%; in the assay on SK-OV-3 ovarian, 103%; in the assay with IGROV1 ovarian it was 96.6%. Further, the growth is 108% with OVCAR-3 ovarian; 107% in the assay with HS 578T breast; 89.3% with T-47D breast; 103% with MDA-MB-435 melanoma; 106% with SW-620 colon; 100% with HCT-116 colon. The growth is 99% with HCC-2998 colon and 98.7% in the assay with KM12 colon.
In the case of `CCCCCCOc1ccc(C2(Cl)c3ccccc3N(C)c3ccccc32)cc1`, the growth was 47.5% in the assay with RPMI-8226 leukemia; 38.7% in the assay with OVCAR-8 ovarian; 107% in the assay with OVCAR-5 ovarian; 41.3% in the assay on OVCAR-4 ovarian; 60.7% in the assay on SK-OV-3 ovarian; 32.1% in the assay on OVCAR-3 ovarian. Besides, the growth was 54.7% in the assay on HS 578T breast; 52.3% in the assay on NCI/ADR-RES ovarian; 44.2% in the assay with T-47D breast; 86.5% with BT-549 breast; -23.5% (active) with MDA-MB-435 melanoma; 7.18% (active) with SW-620 colon. Further, the growth is 0.626% (active) with MCF7 breast, 16.1% in the assay with HCT-116 colon, 59.8% in the assay on HCC-2998 colon and 62.9% with KM12 colon.
